# Reference: PubChem BioAssay (EPA / NIEHS)
# “And” between values parts separate entries of the source, which are not always exact repeats. Equal entries are not always repeated. The source made the active and inactive calls. Rule for the calls: active = hit-call score of the fitted dose curve at least 0.9, where 1 is the maximum; inactive = score below 0.9.
# Read-out: Interleukin 6 (IL6), IL6 (gene 3569)
# Assay: BSK_BT_xIL6: BioMAP Diversity Plus: BT Assay for Interleukin 6 (IL6) Biomarker Activity (AID 2284228)
# Details: primary human B cells with PBMC
# Protocol: BSK_BT is a cell-based, multiplexed-readout assay that uses B cell and peripheral blood mononuclear cells, a human vascular primary cell co-culture, with measurements taken at 24 hours after chemical dosing in a microplate: 96-well plate.BSK_BT_xIL6 is an assay component measured in the BSK_BT assay. It measures secreted IL-6 related to regulation of gene expression using LumineX xMAP technology.Data from the assay component BSK_BT_xIL6 was analyzed at the endpoint, BSK_BT_xIL6, in the positive analysis fitting direction relative to DMSO as the negative control and baseline of activity. Using a type of cytokine quantitation reporter, gain or loss-of-signal activity can be used to understand protein changes. To generalize the intended target to other relatable targets, this assay endpoint is annotated to the 'cytokine' intended target family, where the subfamily is 'interleukins'.
# The levels of cell surface (or secreted, indicated by the prefix "s") biomarker endpoints were measured by ELISA. Overt cytotoxicity to cells in confluent adherent cultures (all systems other than the BT system) was assessed by measuring total protein levels using sulforhodamine B (SRB) staining in parallel cultures at the time of biomarker measurements, indicated as SRB endpoints. For proliferation assays for adherent cell types, individual cell types are cultured at sub-confluence and relative cell numbers quantified by SRB staining at time points optimized for each system (48 h: 3C and CASM3C systems; 72 h: BT and HDF3CGF systems; 96 h: SAg system). SRB was performed by staining cells with 0.1% SRB after fixation with 10% TCA and reading wells at 560 nm.Viability and proliferation of PBMC (T cells) was quantified by Alamar Blue reduction for the SAg and BT systems. For PBMC viability (referred to as PBMC Cytotoxicity within the assay endpoint names), cells were plated (75,000/well in a 96-well plate) and then chemical samples added for 1 h before addition of activators, SEB and TSST-1 (20 ng/mL final concentration each). Cells were incubated for 90 h. Then, Alamar Blue (20 uL/well) (Invitrogen, Cat DAL1100) was added for 6 h, and the plates were read with a fluorescence microplate reader at 546/580 nm (excitation/emission). For PBMC proliferation, cells were plated and activated as above but incubated for only 16 h prior to addition of Alamar Blue. Plates were read after 6 h.
SMILES,outcome,AC50
CC1OC1C1CCC2(C)OC2C1 (configuration not stated),inactive,
C/C=C\C/C=C/CCCCCCCCOC(C)=O,,15.2 µM (active)
C=CC=CC=CCCCCC,,6.43 µM (active)
c1ccc2c(c1)ccc1ncccc12,,1.14 µM (active)
CCO[Si](CCCN=C=O)(OCC)OCC,inactive,
CCOc1nc(F)cc2nc(S(=O)(=O)Nc3c(Cl)cccc3C(=O)OC)nn12,inactive,
O=C(Nc1ccccc1SSc1ccccc1NC(=O)c1ccccc1)c1ccccc1,,13.2 µM (active)
O=C(Cl)c1cc(C(=O)Cl)cc(C(=O)Cl)c1,,27.6 µM (active)
S=C(NC1CCCCC1)NC1CCCCC1,inactive,
O=Nc1ccc(O)cc1,inactive,
C=CCOCC(O)CCl (configuration not stated),inactive,
N#[N+]c1ccc2c(S(=O)(=O)[O-])cccc2c1O,inactive,
c1ccc2c(c1)ccc1cc3c(ccc4ccccc43)cc12,,3.57 µM (active) and 15 nM (active)
CCCCC(CC)COC(=O)c1ccccc1O (configuration not stated),inactive,
C=CCOc1c(Br)cc(Br)cc1Br,inactive,
CCCCNc1ccc(NCCCC)c2c1C(=O)c1ccccc1C2=O,inactive,
CCCCC/C=C\C/C=C\CCCCCCCC(=O)OC,,24.8 µM (active)
COc1ccc2nc(N)sc2c1,inactive,
CCCCCCCCCCCCCCCC[N+](C)(C)CC,,13.4 µM (active)
c1ccc(-c2ccccn2)nc1,inactive,
O=c1c2ccccc2oc2ccccc12,inactive,
CC(C)C(=O)C(C)C,inactive,
COCc1c(C(C)C)nc(C(C)C)c(/C=C/[C@@H](O)C[C@@H](O)CC(=O)O)c1-c1ccc(F)cc1,,0.494 µM (active)
CC(C)(c1cc(Br)c(OCCO)c(Br)c1)c1cc(Br)c(OCCO)c(Br)c1,,16.2 µM (active)
C=CC(=O)OCC(Br)CBr (configuration not stated),,12.9 µM (active)
C#CC1(O)CC[C@H]2[C@@H]3CCC4=CCCC[C@@H]4[C@H]3CC[C@@]21C (some centres not stated),,28.1 µM (active)
CCCCCCCCc1ccc(Nc2ccc(CCCCCCCC)cc2)cc1,inactive,
